Source: PubChem (National Center for Advancing Translational Sciences (NCATS))
Only some compounds are listed: those with a hit (about 5.1% of all), similar ones and a draw of the others.
Pol III holo inh: DNA polymerase III holoenzyme inhibition; reconstituted DNA polymerase III holoenzyme replication, biochemical; Potency, µM (highest dose often 57.1 µM), for inactives: at the top dose activity change, negative = inhibition; 71,000 compounds, 0.25% hits; AID 603; also: % is scaled to controls: 0 for no effect and ±100 for the full control effect
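Reconstituted *E. coli* holoenzyme (0.35 nM Pol III, 1 nM beta, 154 nM SSB, 2 nM primase) was preincubated with compound for 15 min at RT. Synthesis on 1.4 nM ssM13Gori ran 35 min, then was stopped with PicoGreen/EDTA and read as dsDNA fluorescence.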
Tau fil binding: tau filament binding. P10636. recombinant tau filaments, thioflavin S fluorescence, 15 h; filaments grown with octadecylsulfate alongside compound. Potency, µM (top dose mostly 57.1 µM), for inactives: top-dose activity change, negative = inhibition. 71,000 compounds, 2% hits. AID 596;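 also: % is scaled to controls: 0 for no effect and ±100 for the full control effect; actives lower thioflavin S fluorescence by blocking filaments or displacing dye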
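His-tagged recombinant human tau (exons 2, 3 and 10 included), 1 uM, was induced to fibrillize by 30 uM sodium octadecylsulfate with compound present. After 15 h at 37 C, thioflavine S fluorescence (ex 450, em 510 nm) was read.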
Hsp90 Hop PPI: changes Hsp90-Hop TPR2A binding signal, up or down | AlphaScreen TPR2A-His6 binding biotin-Hsp90 C-terminal peptide | Potency, µM (series often up to 57 µM), without a hit: at the top dose activity change, negative = inhibition | 71,000 compounds, 0.44% hits | AID 595; active = well fitted curve in either direction with a large enough effect; inconclusive = small, poorly fitted or top-dose-only effect, or another doubt; also: % is scaled to controls: 0 for no effect and ±100 for the full control effect
HEK293 cAMP cs: parental HEK293 cAMP activation (counter-screen). AID 938. parental HEK293 CNG cAMP sensor, membrane potential fluorescence. Potency, µM (doses to about 57.1 µM), for the others: top-dose activation, most hits filed as activators. 73,000 compounds, 2.5% hits; also: % of control where 0% means no effect; nearly all actives have a fitted effect of over 55% in size
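Parental HEK 293 cells stably expressing a cAMP-gated CNG channel were loaded with membrane potential dye containing 100 uM RO 20-1724 for 60 min. Compound added for 30 min; depolarization read as fluorescence intensity at 590 nm.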
TSHR ag: TSH receptor (human) agonism. P16473. HEK293-CNG-TSHR cells (CNG channel as cAMP sensor), membrane potential dye, cAMP. Potency, µM (titrated, usually from 57.1 µM), inactives show at the highest dose activation, hits mostly activators. 73,000 compounds, 0.48% hits. AID 926; active = well fitted activation curve with a large enough effect in the main read-out, with a control signal flat, not every such curve was filed as active; inconclusive = small, poorly fitted or top-dose-only effect, or a change in a side signal; inactive = no such curve, though single readings can be large or run the other way; % of control where 0% means no effect;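 also: the control signal comes from parental cells without the receptor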
Target sequence (P16473 whole entry, looked up): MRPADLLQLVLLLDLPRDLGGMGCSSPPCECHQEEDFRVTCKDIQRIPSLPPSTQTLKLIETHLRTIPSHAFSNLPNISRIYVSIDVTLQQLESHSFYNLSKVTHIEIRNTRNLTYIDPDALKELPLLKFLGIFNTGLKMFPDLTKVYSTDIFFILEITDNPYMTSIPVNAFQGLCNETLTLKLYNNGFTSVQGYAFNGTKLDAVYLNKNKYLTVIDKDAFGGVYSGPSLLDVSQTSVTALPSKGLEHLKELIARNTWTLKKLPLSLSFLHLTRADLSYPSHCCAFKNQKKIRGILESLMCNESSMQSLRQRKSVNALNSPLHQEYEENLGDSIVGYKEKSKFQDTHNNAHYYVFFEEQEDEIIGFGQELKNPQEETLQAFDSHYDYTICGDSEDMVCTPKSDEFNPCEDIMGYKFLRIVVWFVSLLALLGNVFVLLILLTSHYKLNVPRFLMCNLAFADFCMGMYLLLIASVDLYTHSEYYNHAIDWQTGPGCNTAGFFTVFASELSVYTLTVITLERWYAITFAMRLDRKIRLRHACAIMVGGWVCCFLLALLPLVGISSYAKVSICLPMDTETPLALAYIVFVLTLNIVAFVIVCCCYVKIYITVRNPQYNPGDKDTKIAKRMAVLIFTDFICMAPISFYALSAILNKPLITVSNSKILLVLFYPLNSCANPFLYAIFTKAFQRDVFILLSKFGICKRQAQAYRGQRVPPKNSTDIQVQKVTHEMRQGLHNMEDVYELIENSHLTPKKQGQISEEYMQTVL
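cAMP rise detected as CNG-channel membrane depolarization by fluorescent dye (emission 590 nm), 30 min after compound, following 60 min dye loading containing 100 uM RO 20-1724 at room temperature. Cells: TSHR/CNG HEK 293, with parental CNG HEK 293 as control.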
Numbers without * were called inactive; ? = inconclusive; · = no result shown; [ ] = dose if it differs, or a comment. Unless noted, calls follow the shape of the dose curve; as a rule, active = well fitted curve in the direction sought with a large enough effect; inconclusive = small, poorly fitted or top-dose-only effect, or another doubt; inactive = no such curve, though single readings can be large; an effect the other way counts as inactive or inconclusive. Potency is read from the fitted curve at half-maximal effect.

SMILES | Pol III holo inh | Tau fil binding | Hsp90 Hop PPI | HEK293 cAMP cs | TSHR ag
O=C(NC1CCCCC1)C(c1ccncc1)N(C(=O)Cn1nnc(-c2cccs2)n1)C1CCCC1 (stereo not drawn) | -1.0% | -1.1% | -3.9% | ? | ?
Cc1noc(C)c1CSc1nc2ccccc2nc1NS(=O)(=O)c1ccc(Cl)cc1 | 4.0% | 6.4% | -1.1% | 1.0% | 13.4%
CCOn1c(=O)c(=O)n(OCc2ccccc2)c2ccccc21 | -10.8%[11.4 µM] | -4.6%[11.4 µM] | -6.6%[11 µM] | 4.0%[11.4 µM] | 3.16µM*
CN1CCN(C(=O)c2cc(Cl)ccc2Cl)CC1 | 2.1% | -3.7% | 1.7% | 31.6µM* | ?
CCCN(CCC)C(C(=O)Nc1cccc(OC)c1)c1ccccc1 (stereo not drawn) | 3.6% | 1.0% | 10.2% | 25.1µM* | ?
CCc1ccccc1NS(=O)(=O)c1ccc(SC)cc1 | 1.0% | -9.5% | 4.5% | 14.6% | 25.1µM*
COC(=O)c1ccc(C(NC(=O)c2ccco2)[C@]2(C)C[C@H]2C2CCCCC2)cc1 (stereo partly drawn) | -7.1% | -4.6% | -18.6% | ? | ?
CNc1ccnc(-c2cccc(NS(C)(=O)=O)c2)n1 | 2.0% | 2.4% | 4.5% | 18.9% | 2.3%
CCOc1ccccc1Cn1c(=O)oc2ccc(C)cc21 | -6.8% | 8.5% | 12.6% | 25.1µM* | ?
CC[C@H]1CN(C)[C@H]2Cc3c([nH]c4ccccc34)C(=O)C[C@H]1[C@H]2C(=O)OC | -8.6%[11.4 µM] | -2.9%[11.4 µM] | ? | -1.0%[11.4 µM] | -0.2%[11.4 µM]
CCCc1cc(=O)n2[nH]c(-c3cc(OC)c(OC)c(OC)c3)nc2n1 | -2.2% | -5.5% | -1.1% | 14.3% | 25.1µM*
COc1ccccc1C(=O)Nc1c2c(nn1-c1cccc(C)c1C)CS(=O)(=O)C2 | 0.8% | 5.5% | -6.9% | 5.01µM* | ?
Cc1cc(C)c(/C=C2/C(=O)Nc3ccccc32)[nH]1 | -5.5% | 1µM* | ? | 1.58µM* | ?
Cc1cc(N2CCOCC2)cc(C)[n+]1[O-] | -0.1% | -5.9% | -1.8% | 18.3% | -1.9%
O=C(Nc1ccccc1)c1cc([N+](=O)[O-])ccc1Cl | -3.4% | ? | -9.7% | -31.2% | ?
CCOc1cc(N2CCOCC2)c(OCC)cc1NC(=O)CCC1CCCC1 | 0.1% | -11.0% | -9.4% | -25.5% | 1.3%
Clc1ccc(-c2nnc3sc(-c4ccccn4)nn23)cc1 | -0.1% | 0.7% | -3.8% | 4.2% | 5.9%
CC(C)[C@@H](CC(=O)N[C@@H]1CCNC[C@H]1C(=O)N[C@H](CC(=O)N[C@@H](CCC(=O)O)CC(=O)O)Cc1ccccc1)NC(=O)C[C@H](Cc1c[nH]c2ccccc12)NC(=O)[C@@H]1CCCC[C@H]1N | -0.3% | -25.2% | 31.6µM* | 6.0% | 6.5%
Cc1ccc(NC(=O)CN2CC(C)SC2=NC2CCCCC2)cc1 (stereo not drawn) | -9.3% | 12.6µM* | -4.1% | 15.4% | -6.5%
N[C@@H](Cc1cc(CP(=O)(O)O)cc(-c2ccccc2Cl)c1)C(=O)O | -12.2% | ? | 2.8% | 3.5% | -2.9%
Cc1ccccc1/C=C\C1=NCCN1 | -4.5% | 1.3% | -12.3% | 11.5% | 0.126µM*
N#Cc1ccc(CN2CCC3(CC2)CCN(C(=O)c2ccco2)CC3)cc1 | -4.1% | -3.8% | -4.2% | -5.6% | 2.0%
CCC(=O)[C@]12O[C@@]3(C4C(=O)OCCC41)N(CC)C(C)=C(C(=O)OC)C(c1ccccc1)N3C2=O (stereo partly drawn) | · | · | · | -10.6%[11.4 µM] | -3.9%[11.4 µM]
CCOc1ccc2nc(SCC(=O)N3CCCCCC3)c(C#N)cc2c1 | -4.6% | -10.0% | 2.7% | 15.8µM* | ?
Oc1ccc(CNCc2ccccc2)c2cccnc12 | -5.0%[11.4 µM] | -26.8%[11.4 µM] | ? | 1.7%[11.4 µM] | -2.4%[11.4 µM]
SMILES | Pol III holo inh | Tau fil binding | Hsp90 Hop PPI | HEK293 cAMP cs | TSHR ag
CN(C)c1ccc(NC(=O)c2ccc(COc3cccc(Cl)c3)o2)cc1 | 4.7% | 7.94µM* | ? | -0.2% | -28.0%
CCC(c1nnnn1Cc1ccc2c(c1)OCO2)N1CCN(c2ccc(F)cc2)CC1 (stereo not drawn) | -1.7% | 9.1% | -4.2% | 15.8µM* | ?
COC(=O)[C@@]1(Cc2ccccc2)C=C[C@@H](C)N1C(=O)c1ccccc1 | -16.0% | 0.1% | -4.7% | 31.6µM* | ?
CC(=O)Nc1ccccc1-c1nc2ccc(C(=O)N3CCN(c4ccccc4)CC3)cc2[nH]c1=O | -4.5% | 15.8µM* | -5.2%[2.3 µM] | 2.5% | -0.4%
COc1ccccc1N1CCN(Cc2cc(Br)c(O)c3ncccc23)CC1 | -4.3% | -9.8% | -11.4%[2.3 µM] | -0.3% | -11.8%
COCCN(C(=O)Cn1nnc2ccccc21)C(C(=O)NC1CCCC1)c1cccc(OC)c1OC (stereo not drawn) | 1.3% | -2.5% | -1.8% | 20µM* | ?
Cc1cc(-n2c(C)cc(C(=O)CSc3nnnn3-c3ccccc3)c2C)no1 | 2.3% | 16.9% | 0.8% | 23.6% | 20µM*
Cc1noc(C)c1C(=O)N1CCC2(CC1)CN(Cc1cc(C(F)(F)F)cc(C(F)(F)F)c1)C2 | -4.2% | -11.4% | 1.3% | 5.4% | 1.9%
